Laboratory results reported in PubChem BioAssay.
The source made the active and inactive calls.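 Rule for the calls, unless noted: active = visually confirmed hit in the image check and inhibition above 20%; inconclusive = visually confirmed hit but inhibition not above 20%; inactive = no visual hit in the image check.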

Experiments:
[1] = inhibitors of TNFa-induced NFkB p65 translocation, primary screen, imaging, HUVEC, MLSMR starter and 10KST1 sets (AID 438;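 active = inhibition above 20% together with a positive visual image hit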;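 note: compound added about 3h40 before a 20 min TNFalpha stimulation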;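 for inhibition: signal is the nuclear over cytoplasmic p65 intensity ratio per well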); conditions: HUVEC TNFa-induced p65 nuclear translocation; cell count: measured here: nuclei count (cytotoxicity indicator), at 2.08 µM; inhibition: at 2 µM, stronger effect = higher value, 0% TNFa-plus-vehicle, 100% no-TNFa wells
[2] = reduction of polyQ htt aggregates in cells – imaging, exon1htt(103Q)mCFP cells, high-content imaging, primary screen (AID 483;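 active = visual image review flags a hit and inhibition of aggregation exceeds 20%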;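 note: compound exposure lasted 3 days before fixation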;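 for nuclei count: percent of the per-plate median nuclei count of sample wells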); conditions: exon1htt(103Q)mCFP cell line, aggregate imaging, at 2 µM; inhibition of aggregation: stronger effect = higher value; nuclei count: measured here: cell count, toxicity
[3] = endothelial E-selectin expression blockers – imaging, HUVEC, immunofluorescence, MLSMR starter and 10KST1 sets, primary screen (AID 487); conditions: HUVEC TNFalpha-induced E-selectin immunofluorescence imaging, at 2 µM; inhibition: stronger effect = higher value; nuclei count: measured here: cell number, toxicity;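 for inhibition: signal is fraction of cell area covered by stained E-selectin grains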;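 for nuclei count: 100% = median nuclei count of all wells on the same plate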
[4] = target: Voltage-gated potassium channel subunit beta-2 (Rattus norvegicus) (UniProt P62483); assay: inhibitors of rat Kvbeta2 reductase activity – biochemical, NADPH fluorescence, primary screen (AID 622;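 active = fluorescence slope higher than the sample average by over 3 SD, cut at about -0.22 in these data, passing the limit was not always enough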;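 note: slope of raw intensity against log time taken from 70 to 1610 s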); conditions: recombinant KvBeta, 4-cyanobenzaldehyde reduction, at 10 µM, stronger effect = higher value
[5] = target: Voltage-gated potassium channel subunit beta-2 (Rattus norvegicus) (UniProt P62483); assay: enhancers of rat Kvbeta2 NADPH turnover – biochemical, NADPH fluorescence, primary screen (AID 623;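 active = NADPH fluorescence slope more negative than the mean of all samples by about 3 SD, 99.7% confidence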;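 note: fluorescence intensity change per second fitted from 20 to 320 s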); conditions: Recombinant KvBeta, NADPH fluorescence decrease slope, 10 min; at 10 µM; stronger effect = lower value
[6] = target: Alpha-2C adrenergic receptor (Homo sapiens) (UniProt P18825); assay: compounds altering alpha2C-coupled GIRK flux – cell-based, HEK293 alpha2C/GIRK1/2, thallium flux, primary screen (AID 624;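 active = fluorescence slope after compound addition differing from the mean of all screened samples at 99.7% confidence, in either direction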;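 note: slope of fluorescence ratio to pre-addition baseline per second over 15 to 24 s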); conditions: thallium flux BTC fluorescence, at 10 µM, actives lie on both sides
[7] = blockers of RIG-like receptor reporter activation – cell-based, Sendai virus stimulus, luciferase, 10K MLSCN set, TLR/RLR signaling modifier project, primary screen (AID 602276;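 active = inhibition at or above 50% at 10 µM; inactive = inhibition below 50%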;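 note: firefly luciferase from ISG56 promoter only with Renilla not read in this screen; 0% = Sendai virus plus DMSO and 100% = medium plus DMSO without virus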); conditions: HEK293 RL24 IRF3 luciferase reporter, at 10 µM, stronger effect = higher value
[8] = TLR3 IRF3 reporter activation blockers – cell-based, poly I:C stimulus, luciferase, 10K MLSCN set, primary screen (AID 602277;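 active = inhibition of the reporter signal at or above 50%; inactive = inhibition below 50%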); conditions: HEK293-TLR3 RL24 IRF3 luciferase reporter, at 10 µM, stronger effect = higher value

Chain of Voltage-gated potassium channel subunit beta-2 (Rattus norvegicus) (P62483 whole entry, looked up): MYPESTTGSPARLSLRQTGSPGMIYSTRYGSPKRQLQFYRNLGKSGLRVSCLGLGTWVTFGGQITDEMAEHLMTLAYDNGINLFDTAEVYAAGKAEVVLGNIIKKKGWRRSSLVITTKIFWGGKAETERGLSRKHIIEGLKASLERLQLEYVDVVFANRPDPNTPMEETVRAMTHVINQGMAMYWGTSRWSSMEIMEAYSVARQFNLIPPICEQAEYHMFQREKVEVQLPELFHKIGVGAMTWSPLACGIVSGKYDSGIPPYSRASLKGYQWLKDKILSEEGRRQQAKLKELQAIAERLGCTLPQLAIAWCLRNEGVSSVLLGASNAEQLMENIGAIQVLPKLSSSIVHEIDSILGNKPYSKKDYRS
Chain of Alpha-2C adrenergic receptor (Homo sapiens) (P18825 whole entry, looked up): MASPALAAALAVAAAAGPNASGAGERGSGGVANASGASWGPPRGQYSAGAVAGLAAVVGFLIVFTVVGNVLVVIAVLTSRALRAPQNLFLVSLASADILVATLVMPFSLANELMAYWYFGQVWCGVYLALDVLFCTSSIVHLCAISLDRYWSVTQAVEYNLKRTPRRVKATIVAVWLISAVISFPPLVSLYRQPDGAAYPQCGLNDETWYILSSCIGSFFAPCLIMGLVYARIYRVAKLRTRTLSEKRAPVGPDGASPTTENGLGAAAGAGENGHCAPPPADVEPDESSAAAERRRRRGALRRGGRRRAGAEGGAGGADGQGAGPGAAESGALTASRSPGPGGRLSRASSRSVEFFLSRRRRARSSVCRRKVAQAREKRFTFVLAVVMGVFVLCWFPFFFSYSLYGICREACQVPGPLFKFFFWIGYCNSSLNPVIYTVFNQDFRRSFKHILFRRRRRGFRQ

Row | Structure (SMILES) | cell count [1] | inhibition [1] | inhibition of aggregation [2] | nuclei count [2] [%] | inhibition [3] | nuclei count [3] [%] | fluorescence slope [4] | NADPH fluorescence slope [5] | slope [6] | inhibition [7] | inhibition [8]
1 | Cc1ccc(S(=O)(=O)C2(C(=O)Nc3nccs3)CC2)cc1 | 584 | 6.5% (inactive) | 0% (inactive) | 95.6 | -69.3% (inactive) | 103 | -0.586 (inactive) | -2.1e-05 (inactive) | 0.00637 (inactive) | 13% (inactive) | 32.7% (inactive)
2 | CCN1CCN(c2ncnc3c2oc2nc(C)c4c(c23)CC(C)(C)OC4)CC1 | 476 | -2.9% (inactive) | 0.7% (inactive) | 102 | -35.5% (inactive) | 116 | -0.472 (inactive) | -2.5e-05 (inactive) | 0.00388 (inactive) | -6.53% (inactive) | 30.5% (inactive)
3 | CCCc1c(O)nc(SCC(=O)NCCc2ccc(OC)c(OC)c2)[nH]c1=O | 581 | -10.8% (inactive) | 5.3% (inactive) | 73.8 | 38.4% (inactive) | 82.7 | -0.486 (inactive) | -3.3e-05 (inactive) | 0.00432 (inactive) | 13.2% (inactive) | 13.9% (inactive)
4 | O=S1(=O)CCC(NS(=O)(=O)/C=C/c2ccccc2)C1 (stereo not drawn) | 566 | -1.6% (inactive) | 2% (inactive) | 119 | -1.4% (inactive) | 96.4 | -0.386 (inactive) | -0.000106 (inactive) | 0.00742 (inactive) | 4.67% (inactive) | 14.6% (inactive)
5 | Cc1csc(NC(=O)c2ccco2)n1 | 464 | -3.3% (inactive) | -1.8% (inactive) | 109 | -72% (inactive) | 131 | -0.32 (inactive) | -1.3e-06 (inactive) | 0.00701 (inactive) | -20.1% (inactive) | -56.9% (inactive)
6 | COc1ccc(N2CCN(C(c3ccccc3)c3sc4nc(C)nn4c3O)CC2)cc1 (stereo not drawn) | 694 | -12.9% (inactive) | -0.9% (inactive) | 112 | -21.7% (inactive) | 96.4 | -0.452 (inactive) | -4.8e-05 (inactive) | 0.00526 (inactive) | 8.1% (inactive) | 11.1% (inactive)
7 | CC1=C(C)[N+](=O)C2CCCCC2N1[O-] (stereo not drawn) | 705 | 3.9% (inactive) | 13.8% (inactive) | 104 | 58% (inactive) | 86.5 | -0.368 (inactive) | -0.000147 (inactive) | 0.00784 (inactive) | -0.132% (inactive) | 16.1% (inactive)
8 | COc1cc2c(C)nc(C)c(C#N)c2cc1OC | 709 | -23.3% (inactive) | -17.8% (inactive) | 85.6 | -12.4% (inactive) | 124 | -0.481 (inactive) | -4.4e-05 (inactive) | 0.00598 (inactive) | 2.98% (inactive) | 2.54% (inactive)
9 | COc1ccc(C(=O)Nc2ccc(C)cn2)c(OC)c1 | 283 | 14.7% (inactive) | -14.1% (inactive) | 79 | -3.2% (inactive) | 101 | -0.469 (inactive) | -3.9e-05 (inactive) | 0.00731 (inactive) | -3.57% (inactive) | 53.3% (active)
10 | CN(C)CCCOC(=O)CCc1ccccc1 | 317 | -11.5% (inactive) | 4.5% (inactive) | 95.6 | -26.3% (inactive) | 111 | -0.312 (inactive) | -3.9e-05 (inactive) | 0.00462 (inactive) | -0.368% (inactive) | 5.94% (inactive)
11 | O=C(CSc1nc2ncccc2[nH]1)Nc1ccc2c(c1)OCCO2 | 507 | 1.7% (inactive) | 10.1% (inactive) | 87.8 | -113% (inactive) | 177 | -0.509 (inactive) | 2.9e-05 (inactive) | 0.00643 (inactive) | -4.29% (inactive) | -22.7% (inactive)
12 | CS(=O)(=O)N1CCc2cc(S(=O)(=O)Nc3ccc4oc5c(c4c3)CCCC5)ccc21 | 484 | 7.3% (inactive) | -8.4% (inactive) | 104 | -40% (inactive) | 121 | -0.531 (inactive) | 1.3e-05 (inactive) | 0.00786 (inactive) | 11.9% (inactive) | 3.23% (inactive)
13 | Fc1ccccc1C(c1nnnn1Cc1ccc2c(c1)OCO2)N1CCN(Cc2ccccc2)CC1 (stereo not drawn) | 324 | -0.8% (inactive) | -2.5% (inactive) | 112 | 30.7% (inactive) | 108 | -0.631 (inactive) | 1.1e-05 (inactive) | 0.00506 (inactive) | -8.04% (inactive) | -3.59% (inactive)
14 | COc1ccc(CCNC(=O)C2CCN(S(=O)(=O)c3cc(OC)ccc3OC)CC2)cc1 | 269 | -5.3% (inactive) | 3% (inactive) | 93.2 | -26.1% (inactive) | 98.3 | -0.39 (inactive) | -6.1e-05 (inactive) | 0.00597 (inactive) | 14.7% (inactive) | 31.4% (inactive)
15 | CC(C)C1N=C2c3ccccc3N=C(SCc3cc(=O)n4ccccc4n3)N2C1=O (stereo not drawn) | 646 | -10.9% (inactive) | 4.4% (inactive) | 58.8 | -35.3% (inactive) | 90 | -0.451 (inactive) | 2.2e-05 (inactive) | 0.00398 (inactive) | 6.75% (inactive) | -22.1% (inactive)
16 | CCN(CC(=O)Nc1c(C(=O)OC)[nH]c2ccccc12)c1ccc2c(c1)OCO2 | 309 | -2.1% (inactive) | -25.6% (inactive) | 70.8 | -53.3% (inactive) | 103 | -0.376 (inactive) | -6.7e-05 (inactive) | 0.00578 (inactive) | 20.2% (inactive) | 8.63% (inactive)
17 | Cc1c(NC(=O)Cn2nc(C(=O)O)c3ccccc3c2=O)c(=O)n(-c2ccccc2)n1C | 521 | -10.8% (inactive) | -2.1% (inactive) | 93.8 | -148% (inactive) | 111 | -0.541 (inactive) | 3.3e-05 (inactive) | 0.00605 (inactive) | -13.8% (inactive) | -13.3% (inactive)
18 | Cn1c(=O)[nH]c(=O)c2c1nc(Br)n2Cc1ccccc1F | 668 | 8.8% (inactive) | 19.4% (inactive) | 68.3 | 4.9% (inactive) | 106 | -0.467 (inactive) | -3.7e-05 (inactive) | 0.00509 (inactive) | 9.21% (inactive) | 12.8% (inactive)
19 | CCOCCCn1c(=S)[nH]c2cc3c(cc2c1=O)OCO3 | 453 | 3% (inactive) | -8.1% (inactive) | 92 | -12.7% (inactive) | 103 | -0.489 (inactive) | -5.9e-05 (inactive) | 0.00895 (inactive) | -16.3% (inactive) | -2.74% (inactive)
20 | CC(=O)Nc1cccc(NC(=O)c2oc3ccccc3c2C)c1 | 343 | -0.2% (inactive) | 0.5% (inactive) | 98.8 | -9.3% (inactive) | 112 | -0.521 (inactive) | 1.6e-05 (inactive) | 0.00572 (inactive) | -37.4% (inactive) | -104% (inactive)
21 | O=C(COc1ccccc1Cl)NCCCN1CCOCC1 | 458 | 5.4% (inactive) | 0% (inactive) | 117 | -11.3% (inactive) | 126 | -0.509 (inactive) | -5.8e-05 (inactive) | 0.00528 (inactive) | 10.2% (inactive) | 18.2% (inactive)
22 | O=C1C(Cl)=C(NCC2CCCO2)C(=O)N1CCc1ccccc1 (stereo not drawn) | 711 | -10% (inactive) | 9.2% (inactive) | 102 | 27.8% (inactive) | 107 | -0.448 (inactive) | 1.5e-05 (inactive) | 0.00576 (inactive) | -53.6% (inactive) | -108% (inactive)
23 | COc1ccccc1N1CCN(Cc2nc(N)nc(Nc3ccc(C)c(Cl)c3)n2)CC1 | 467 | -1.9% (inactive) | 17.2% (inactive) | 97.1 | -5.6% (inactive) | 100 | -0.501 (inactive) | 1e-05 (inactive) | 0.00625 (inactive) | 11.5% (inactive) | 29.6% (inactive)
24 | O=C(Nc1ccccc1C(=O)N1CCN(c2ccccc2)CC1)c1ccco1 | 300 | -5.1% (inactive) | 6.3% (inactive) | 98.2 | -73.2% (inactive) | 111 | -0.605 (inactive) | -2.1e-05 (inactive) | 0.00253 (inactive) | 0.26% (inactive) | -6.86% (inactive)
25 | Cc1cccc(CC2CC(=O)N(c3ccccc3)C2=O)c1 (stereo not drawn) | 203 | -2.9% (inactive) | -15.1% (inactive) | 84.5 | 11.6% (inactive) | 102 | -0.554 (inactive) | -2.2e-05 (inactive) | 0.00674 (inactive) | -16.2% (inactive) | -11.2% (inactive)
26 | Cc1ccc(CCNC(=O)C2CCN(S(=O)(=O)c3c(C)nn(C)c3C)CC2)cc1 | 621 | 6.1% (inactive) | -21.9% (inactive) | 105 | -8.4% (inactive) | 116 | -0.618 (inactive) | -5.1e-06 (inactive) | 0.00762 (inactive) | -5.1% (inactive) | 6.19% (inactive)
27 | Cc1cnc(C(=O)OCC(=O)Nc2ccc(Cl)cc2Cl)cn1 | 738 | 8.7% (inactive) | -16.9% (inactive) | 119 | -37% (inactive) | 94.9 | -0.51 (inactive) | -5.1e-05 (inactive) | 0.00552 (inactive) | 10.9% (inactive) | 14.7% (inactive)
28 | O=C(O)c1cccn2c(=O)c3ccccc3nc12 | 799 | -2.3% (inactive) | -14.1% (inactive) | 84.3 | -19.6% (inactive) | 126 | -0.313 (inactive) | -2.6e-05 (inactive) | 0.0061 (inactive) | 8.6% (inactive) | 6.83% (inactive)
